Data as given in PubChem BioAssay (NCATS).
“And” between values parts separate entries of the source, which are not always exact repeats. Identical values can stand only once. Inconclusive results are not listed. The source made the active and inactive calls. Unless noted, calls follow the shape of the dose curve; as a rule, active = well fitted curve in the direction sought with a large enough effect; inconclusive = small, poorly fitted or top-dose-only effect, or another doubt; inactive = no such curve, though single readings can be large; an effect the other way counts as inactive or inconclusive.

Key:
[1] = Validation of Assay for Modulators of Lamin A Splicing (AID 1459; active = well fitted curve in the direction sought with a large enough effect in the signal ratio; the % refers to the signal ratio;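 also: cells exposed to compound for two days before reading; 0% is about no effect; ratio rise marks activators and ratio drop marks inhibitors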)
Summary of the method: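 Readout: ratio of GFP (500-530 nm) to RFP (575-640 nm) total object intensity by 488 nm laser-scanning cytometry after 48 hrs. Cells were HeLa S3 clones carrying lamin A-EGFP minigene plus DsRed2 viability reporter; vehicle 0.5% DMSO final.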

[2] = qHTS Assay for Lipid Storage Modulators (AID 1519; calls by dose curve; as to activity change, negative = inhibition: % is scaled to controls: 0 for no effect and ±100 for the full control effect); details: Drosophila S3 cells, BODIPY lipid droplet/cell ratio, laser cytometry, cells loaded with oleic acid
Summary of the method: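 Cells seeded at 5,000 per well were treated with compounds over a concentration series and loaded with oleic acid (400 uM, as added). Lipid droplet fluorescence (488 nm excitation, 500-530 nm channel) was read by laser-scanning cytometry and normalized to 20 uM Triacsin C.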

[3] = target: DNA repair nuclease/redox regulator APEX1 (Homo sapiens) (UniProt P27695); assay: qHTS Validation Assay for Inhibitors of the Human Apurinic/apyrimidinic Endonuclease 1 (APE1) (AID 1705;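 also: TAMRA fluorescence gain over two minutes as APE1 cuts a quenched THF abasic duplex; % is scaled to controls: 0 for no effect and ±100 for the full control effect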)
DNA repair nuclease/redox regulator APEX1 (Homo sapiens), sequence (P27695 whole entry, looked up): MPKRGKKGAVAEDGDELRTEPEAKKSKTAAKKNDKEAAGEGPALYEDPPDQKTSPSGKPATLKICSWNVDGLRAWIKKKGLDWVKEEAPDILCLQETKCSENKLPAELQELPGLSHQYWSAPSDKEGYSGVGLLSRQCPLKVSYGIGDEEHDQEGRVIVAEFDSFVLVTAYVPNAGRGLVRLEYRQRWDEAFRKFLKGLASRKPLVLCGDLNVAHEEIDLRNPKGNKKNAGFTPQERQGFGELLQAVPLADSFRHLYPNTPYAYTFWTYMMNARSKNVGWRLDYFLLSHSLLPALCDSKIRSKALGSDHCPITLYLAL
Summary of the method: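 Read-out: TAMRA fluorescence (525 nm ex, 598 nm em) from cleavage of a quenched THF abasic-site duplex, 50 nM final; activity taken as intensity change between third and first of three reads 60 s apart.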

[4] = Counterscreen for APE1 Inhibitors: Fluorescent Dye Displacement Validation Assay (AID 1707);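 also: plate controls were ThO with dsDNA and no compound for no effect and ThO without dsDNA for full effect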
Summary of the method: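 Counterscreen flags promiscuous DNA binders: compounds displacing ThO from duplex DNA (abasic THF site, 50 nM) reduce 540 nm emission (480 nm excitation). ThO 250 nM final; Tris-HCl pH 7.5 with NaCl, MgCl2 and Tween-20.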

[5] = target: Endonuclease 4 (Escherichia coli (strain K12)) (UniProt P0A6C1); assay: Counterscreen for APE1 Inhibitors: qHTS Validation Assay for Inhibitors of Endonuclease IV (AID 1708); also: % is scaled to controls: 0 for no effect and ±100 for the full control effect
Summary of the method: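 The reaction buffer contained 50 mM Tris-HCl pH 7.5, 50 mM NaCl, 2 mM MgCl2, 1 mM DTT and 0.01% Tween-20. Incision of a 50 nM fluorophore/quencher THF substrate by 2 nM enzyme was measured kinetically.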

[6] = qHTS for differential inhibitors of proliferation of Plasmodium falciparum line 7G8 (AID 1815);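 also: parasite growth measured after three days of incubation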; also: potency is read from the fitted curve at half-maximal effect;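 as to activity change, negative = inhibition: plate controls were vehicle wells for no effect and reference inhibitor wells for full effect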
[7] = qHTS for differential inhibitors of proliferation of Plasmodium falciparum line GB4 (AID 1816); details: Potency: Plasmodium falciparum GB4 proliferation inhibition;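 also: parasite growth measured after 72 h incubation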; also: potency is read from the fitted curve at half-maximal effect;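 as to activity change, negative = inhibition: 0% = vehicle DMSO and -100% = reference inhibitor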
[8] = qHTS for differential inhibitors of proliferation of Plasmodium falciparum line D10 (AID 1877);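 also: parasites grown with compound for 72 h before DNA staining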; also: potency is read from the fitted curve at half-maximal effect;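 as to activity change, negative = inhibition: plate controls were vehicle wells for no effect and reference inhibitor wells for full effect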
[9] = qHTS for differential inhibitors of proliferation of Plasmodium falciparum line Dd2 (AID 1882); details: Potency: Plasmodium falciparum Dd2 proliferation inhibition; also: nearly all actives have a fitted effect of over 65% in size; also: potency is read from the fitted curve at half-maximal effect;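 as to activity change, negative = inhibition: compound exposure of 72 h on infected erythrocytes; plate controls were DMSO vehicle for no effect and 0.29 µM artemisinin for full effect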
Summary of the method: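 RBC culture, 0.3% parasitemia / 2.5% Hct final; cpd added by pin tool in DMSO; 72 h, 37 C, 5% CO2; lysis buffer + SYBR Green I, o/n RT dark; FI 485/535; norm. to artemisinin 0.29 uM and DMSO.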

[10] = qHTS for differential inhibitors of proliferation of Plasmodium falciparum line HB3 (AID 1886); details: Potency: Plasmodium falciparum HB3 proliferation inhibition;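 also: parasites grown with compound for 72 h before SYBR Green readout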; also: potency is read from the fitted curve at half-maximal effect;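 as to activity change, negative = inhibition: plate controls were vehicle for no effect and reference inhibitor for full effect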
[11] = target: ATP-dependent DNA helicase Q1 (Homo sapiens) (UniProt P46063); assay: qHTS Validation Assay for Inhibitors of RecQ-Like Dna Helicase 1 (RECQ1) (AID 2353);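 also: plate controls were DMSO vehicle for no effect and enzyme-free control for full effect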
ATP-dependent DNA helicase Q1 (Homo sapiens), sequence (P46063 whole entry, looked up): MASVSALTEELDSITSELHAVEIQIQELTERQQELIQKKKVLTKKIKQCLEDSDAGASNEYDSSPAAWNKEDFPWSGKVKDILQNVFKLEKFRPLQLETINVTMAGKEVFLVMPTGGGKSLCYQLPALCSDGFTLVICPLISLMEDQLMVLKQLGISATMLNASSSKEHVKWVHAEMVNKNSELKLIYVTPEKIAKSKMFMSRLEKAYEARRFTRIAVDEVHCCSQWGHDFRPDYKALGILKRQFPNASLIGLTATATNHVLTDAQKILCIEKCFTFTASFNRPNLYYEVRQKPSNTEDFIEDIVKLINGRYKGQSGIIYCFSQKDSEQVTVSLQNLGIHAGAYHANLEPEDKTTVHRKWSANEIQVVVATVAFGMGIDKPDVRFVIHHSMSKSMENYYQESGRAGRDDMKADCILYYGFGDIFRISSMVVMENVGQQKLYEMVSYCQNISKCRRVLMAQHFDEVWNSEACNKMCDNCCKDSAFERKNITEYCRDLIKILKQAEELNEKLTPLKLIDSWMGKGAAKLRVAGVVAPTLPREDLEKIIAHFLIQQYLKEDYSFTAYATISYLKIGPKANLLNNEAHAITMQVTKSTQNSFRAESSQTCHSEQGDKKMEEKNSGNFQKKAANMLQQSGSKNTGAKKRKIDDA
Summary of the method: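 RECQ1T1 50 nM; forked duplex (20 bp + 30-nt ss tails) 200 nM, ATP 2 mM final; pH 8.0, 2 mM MgCl2, 2.5 ug/ml poly(dI-dC); 15 min compound preincubation; discontinuous kinetic read over 2 h at RT.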

[12] = Cytometric Cell-Based qHTS for Inhibitors of the mTORC1 Signaling Pathway in MEF (Tsc2-/-, p53-/-) Cells (AID 2660);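 also: Tsc2 and p53 null MEFs carrying empty vector with compound for 24 h; percent of cells above a phospho-rpS6 to PI ratio cutoff in each well; plate controls were DMSO for no effect and rapamycin for full effect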
Summary of the method: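 Immunofluorescence qHTS of rpS6 Ser235/236 phosphorylation: MEFs (Tsc2-/-, p53-/-) treated 24 h, 37 C, in DMEM + 10% FBS. Alexa-488 signal normalized to PI count, referenced to rapamycin (7.5 nM) and DMSO; PI cell number recorded for viability.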

[13] = High Content Imaging Cell-Based qHTS for Inhibitors of the mTORC1 Signaling Pathway in MEF (Tsc2-/-, p53-/-) Cells (AID 2666); details: at 38.3 µM (top of the series);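 also: percent of cells scored positive for phospho-rpS6 Ser235/236 immunostaining by imaging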
Summary of the method: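 Tsc2-/-, p53-/- MEFs (empty-vector stable) grown in DMEM + 10% FBS were exposed to compounds for 24 hrs at 37 degree Celsius, fixed, and stained with Alexa-488 anti-phospho-rpS6 Ser235/236 plus Hoechst. Imaging gave the percentage of positive cells per well.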

[14] = High Content Imaging Cell-Based qHTS for Inhibitors of the mTORC1 Signaling Pathway in MEF Cells (AID 2667);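 also: Tsc2-/- p53-/- MEFs stably re-expressing wild-type Tsc2 exposed 24 h; plate controls were DMSO wells for no effect and rapamycin control wells for full effect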
Summary of the method: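 Tsc2-/-, p53-/- MEFs stably re-expressing WT Tsc2, grown in DMEM + 10% FBS, were treated with compounds for 24 hrs at 37 degree Celsius, fixed, and stained with Alexa-488 phospho-rpS6 Ser235/236 antibody plus Hoechst; results given as % positive cells.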

[15] = Cytometry Cell-Based qHTS for Inhibitors of the mTORC1 Signaling Pathway in MEF cells (AID 2668);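 also: Tsc2-/- p53-/- mouse embryonic fibroblasts stably re-expressing wild-type Tsc2; percent cells positive for phospho-rpS6 Ser235/236 relative to propidium iodide stain; plate controls were DMSO wells for no effect and 7.5 nM rapamycin control wells for full effect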
Summary of the method: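 Read-out: phospho-rpS6 Ser235/236 immunofluorescence normalized to propidium iodide intensity, scored as % active cells against a rapamycin (7.5 nM) threshold. Cells: Tsc2-/-, p53-/- MEFs stably expressing WT Tsc2, compound-treated 24 hrs at 37 degree Celsius.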

[16] = qHTS for differential inhibitors of proliferation of Plasmodium falciparum line 3D7 (AID 1876); also: potency is read from the fitted curve at half-maximal effect
[17] = qHTS for differential inhibitors of proliferation of Plasmodium falciparum line W2 (AID 1883); details: Potency: Plasmodium falciparum W2 proliferation inhibition;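 also: parasites grown with compound for 72 h before lysis and staining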; also: potency is read from the fitted curve at half-maximal effect;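 as to activity change, negative = inhibition: 0% = vehicle wells and -100% = control inhibitor wells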
[18] = qHTS Assay for Modulators of Human Peripheral Myelin Protein 22 (PMP22) Expression/Activity (AID 1967; active = well fitted curve in the direction sought with a large enough effect in the signal ratio; the % refers to the signal ratio;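 also: 0% = untreated cells and 100% end not stated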)
Summary of the method: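 Mouse MSC80 Schwann line, Pmp22 promoter–CBG68 reporter, EF-alpha–CBR internal control. 24h compound exposure, 37 °C/5% CO2, DMEM + 10% FBS. Readout: corrected green/red luminescence ratio, normalized to untreated cells; concentration-response curves fitted and classified.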

[19] = target: RecQ-like DNA helicase BLM (Homo sapiens) (UniProt P54132); assay: qHTS Validation Assay for Inhibitors of Bloom's syndrome helicase (BLM) (AID 2364);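 also: plate controls were DMSO vehicle for no effect and enzyme-free control for full effect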
RecQ-like DNA helicase BLM (Homo sapiens), sequence (P54132 whole entry, looked up): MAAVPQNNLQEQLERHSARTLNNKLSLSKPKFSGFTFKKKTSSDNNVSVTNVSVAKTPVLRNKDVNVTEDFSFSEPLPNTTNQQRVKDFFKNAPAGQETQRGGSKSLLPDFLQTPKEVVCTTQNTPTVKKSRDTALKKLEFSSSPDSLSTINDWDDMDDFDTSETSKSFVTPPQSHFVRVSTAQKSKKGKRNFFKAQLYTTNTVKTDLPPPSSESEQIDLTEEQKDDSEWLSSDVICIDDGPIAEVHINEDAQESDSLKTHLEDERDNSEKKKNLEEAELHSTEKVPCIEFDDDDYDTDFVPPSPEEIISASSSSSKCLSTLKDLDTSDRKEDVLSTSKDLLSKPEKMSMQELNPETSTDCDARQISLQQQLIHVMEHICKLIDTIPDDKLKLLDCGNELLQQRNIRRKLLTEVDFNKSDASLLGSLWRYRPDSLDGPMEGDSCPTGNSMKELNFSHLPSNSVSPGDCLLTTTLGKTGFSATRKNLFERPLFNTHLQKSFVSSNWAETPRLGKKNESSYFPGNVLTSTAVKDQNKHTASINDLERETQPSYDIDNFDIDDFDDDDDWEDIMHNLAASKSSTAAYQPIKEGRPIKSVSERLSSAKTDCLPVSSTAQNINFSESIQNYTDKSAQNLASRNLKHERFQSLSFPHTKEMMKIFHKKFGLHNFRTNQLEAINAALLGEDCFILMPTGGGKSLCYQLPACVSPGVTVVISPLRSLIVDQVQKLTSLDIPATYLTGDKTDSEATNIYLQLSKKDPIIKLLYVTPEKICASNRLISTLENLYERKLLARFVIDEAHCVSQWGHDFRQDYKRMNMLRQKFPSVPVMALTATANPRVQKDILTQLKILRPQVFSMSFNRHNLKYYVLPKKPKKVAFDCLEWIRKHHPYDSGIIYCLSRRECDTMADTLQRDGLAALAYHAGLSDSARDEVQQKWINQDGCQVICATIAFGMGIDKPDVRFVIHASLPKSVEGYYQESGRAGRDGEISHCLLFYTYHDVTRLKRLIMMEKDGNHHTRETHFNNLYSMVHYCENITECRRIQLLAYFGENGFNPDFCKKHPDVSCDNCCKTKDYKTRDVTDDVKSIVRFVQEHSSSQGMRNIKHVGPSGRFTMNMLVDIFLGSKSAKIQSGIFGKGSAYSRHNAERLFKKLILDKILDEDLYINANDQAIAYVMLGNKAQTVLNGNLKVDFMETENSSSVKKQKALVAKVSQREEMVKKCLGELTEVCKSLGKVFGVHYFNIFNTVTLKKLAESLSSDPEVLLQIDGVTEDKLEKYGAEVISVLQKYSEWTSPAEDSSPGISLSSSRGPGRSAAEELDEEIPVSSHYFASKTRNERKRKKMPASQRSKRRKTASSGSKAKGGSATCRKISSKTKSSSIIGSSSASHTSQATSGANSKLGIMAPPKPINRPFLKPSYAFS
Summary of the method: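 Forked 20-bp duplex substrate (200 nM, TAMRA/BHQ-2) plus 2 mM ATP added after 15 min compound preincubation with 50 nM enzyme, pH 8.0, poly(dI-dC) 2.5 ug/ml. Strand separation followed by fluorescence (525/598 nm) over 2 h, normalized to enzyme-free and DMSO controls.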

[20] = measured here: cell count channel max response
[21] = measured here: lipid channel max response

Cc1oncc1C(=O)Nc1ccc(C(F)(F)F)cc1
-15.6% and 18.5% and -28.2%: max response [2, 21]
-14.5% and 1.19% and -29.1%: max response [2, 20]
inactive: outcome [1] | activity change, negative = inhibition ([2]; at 25.7 µM (top of the series)) 0.243% | activity change, negative = inhibition ([2]; at 57.5 µM (top of the series)) 13.4% and -0.067% | outcome [3] | outcome [4] | outcome [5] | Potency [6] | Potency [7] | Potency [8] | Potency [9] | Potency [10] | outcome [11] | outcome [12] | outcome [13] | outcome [14] | outcome [15]

CCN(CC)CCCC(C)Nc1ccnc2cc(Cl)ccc12 (stereo unspecified)
inactive: outcome [1] | activity change, negative = inhibition ([2]; at 57.5 µM (top of the series)) 4.83% | outcome [3] | outcome [4] | outcome [18] | outcome [11] | Potency [19] | outcome [12] | outcome [13] | outcome [14] | outcome [15]
21.7%: max response [2, 21]
active: Potency [6] 2.51 µM | Potency [7] 1.78 µM | Potency [16] 0.112 µM | Potency [8] 0.316 µM | Potency [9] 10 µM | Potency [17] 2.24 µM | Potency [10] 0.282 µM
12.7%: max response [2, 20]

CCC(C)N(C)C(=O)c1cc2ccccc2c(-c2ccccc2Cl)n1 (stereo unspecified)
active: Potency [6] 7.94 µM | Potency [7] 12.6 µM | Potency [8] 11.2 µM | Potency [17] 7.94 µM | Potency [10] 12.6 µM
inactive: outcome [1] | outcome [3] | outcome [4] | Potency [9] | outcome [11] | outcome [12] | outcome [13] | outcome [14] | outcome [15]

CN1CCN(CCCN2c3ccccc3Sc3ccc(C(F)(F)F)cc32)CC1
-20.9% and 29.4%: max response [2, 21]
active: Potency [6] 3.98 µM | Potency [7] 4.47 µM | Potency [16] 7.08 µM | Potency [8] 11.2 µM | Potency [9] 12.6 µM | Potency [17] 4.47 µM | Potency [10] 7.94 µM
inactive: activity change, negative = inhibition ([2]; at 25.7 µM (top of the series)) -6.05% | activity change, negative = inhibition ([2]; at 57.5 µM (top of the series)) 7.35% | outcome [3] | outcome [4] | outcome [11] | Potency [19] | outcome [14]
-17.1% and 19.1%: max response [2, 20]

NC[C@H](O)c1ccc(O)c(O)c1
inactive: outcome [1] | activity change, negative = inhibition ([2]; at 57.5 µM (top of the series)) 0.534% | outcome [3] | outcome [4] | outcome [5] | Potency [7] | Potency [16] | Potency [8] | Potency [9] | Potency [10] | outcome [11] | outcome [12] | outcome [13] | outcome [14] | outcome [15]
-22.5%: max response [2, 20]
-21.1%: max response [2, 21]

Cc1ccc(N(CC2=NCCN2)c2cccc(O)c2)cc1
active: Potency [17] 11.2 µM
inactive: outcome [1] | activity change, negative = inhibition ([2]; at 25.7 µM (top of the series)) 1.77% | activity change, negative = inhibition ([2]; at 57.5 µM (top of the series)) 11.7% and 0.54% | outcome [3] | outcome [4] | outcome [5] | Potency [8] | Potency [9] | outcome [11] | outcome [12] | outcome [13] | outcome [14] | outcome [15]
-8.46% and 20.7% and 65.8%: max response [2, 21]
-12.1% and 5.79% and 62.4%: max response [2, 20]

N=c1nc(N2CCCCC2)cc(N)n1O
-1.22% and 19% and 16.9%: max response [2, 20]
1.34% and 23.5% and 29.3%: max response [2, 21]
inactive: outcome [1] | activity change, negative = inhibition ([2]; at 25.7 µM (top of the series)) 0.0649% | activity change, negative = inhibition ([2]; at 57.5 µM (top of the series)) 3.81% and 8.57% | outcome [3] | outcome [4] | outcome [5] | Potency [6] | Potency [7] | Potency [16] | Potency [8] | Potency [9] | Potency [17] | Potency [10] | outcome [18] | outcome [11] | Potency [19] | outcome [12] | outcome [13] | outcome [14] | outcome [15]

Nc1nc2ccc(OC(F)(F)F)cc2s1
inactive: activity change, negative = inhibition ([2]; at 25.7 µM (top of the series)) -1.29% | activity change, negative = inhibition ([2]; at 57.5 µM (top of the series)) 1.85% | outcome [3] | outcome [4] | outcome [5] | Potency [6] | Potency [7] | Potency [16] | Potency [8] | Potency [10] | outcome [11] | outcome [12] | outcome [13] | outcome [14] | outcome [15]
-7.42% and -26.5%: max response [2, 20]
-8.28% and -25.3%: max response [2, 21]

CC(=O)Oc1ccccc1C(=O)O
27.8%: max response [2, 21]
inactive: outcome [1] | activity change, negative = inhibition ([2]; at 57.5 µM (top of the series)) 4.32% | outcome [3] | outcome [4] | outcome [5] | Potency [6] | Potency [7] | Potency [16] | Potency [8] | Potency [9] | Potency [17] | Potency [10] | outcome [18] | outcome [11] | outcome [12] | outcome [13] | outcome [14] | outcome [15]
19.3%: max response [2, 20]

O=C1CCC(N2C(=O)c3ccccc3C2=O)C(=O)N1 (stereo unspecified)
inactive: outcome [1] | activity change, negative = inhibition ([2]; at 57.5 µM (top of the series)) 4.49% and -2.08% | outcome [3] | outcome [4] | outcome [5] | Potency [6] | Potency [7] | Potency [16] | Potency [8] | Potency [9] | Potency [17] | Potency [10] | outcome [18] | outcome [11] | outcome [12] | outcome [13] | outcome [14] | outcome [15]
6.67% and -27.8%: max response [2, 20]
12.7% and -27.8%: max response [2, 21]

NCCCC(N)(C(=O)O)C(F)F (stereo unspecified)
inactive: outcome [1] | outcome [3] | outcome [4] | outcome [5] | Potency [6] | Potency [7] | Potency [16] | Potency [8] | Potency [9] | Potency [17] | Potency [10] | outcome [11] | outcome [12] | outcome [13] | outcome [14] | outcome [15]
